GSH fluor: GSH bead compound fluorescence profile; GSH beads flow cytometry, compound fluorescence 488/530 nm; active compounds read high; fluorescence (KMESF) at 10 µM; hit rate 0.25% among 190,000; in the data active means fluorescence above about 89;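 further: glutathione beads carrying GST-tagged Bcl family fusion proteins plus one bare bead set; values are compound well signal with DMSO vehicle wells as background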
RGS16-Gao HTS: RGS16-Galphao interaction regulator (human); O15492+P09471; bead-based flow cytometry RGS16-Galphao binding, fluorescence; actives lie on both sides; binding response (% of control), % at 10 µM; hit rate 0.38% among 220,000; AID 1441;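 further: Galphao activated by GDP with aluminum fluoride before binding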
RGS4-Gao reg: human RGS4-Galphao interaction regulation | P09471 | Multiplexed bead flow cytometry, RGS4-Galphao binding; actives lie on both sides | binding response (% of control), % at 10 µM | hit rate 0.33% among 220,000; in the data active means binding response below about 49% or above about 150%; inactive means in between;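 further: fluorescent Galphao activated with aluminum fluoride binding bead-coupled RGS4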
Target sequence (P09471 whole entry, looked up): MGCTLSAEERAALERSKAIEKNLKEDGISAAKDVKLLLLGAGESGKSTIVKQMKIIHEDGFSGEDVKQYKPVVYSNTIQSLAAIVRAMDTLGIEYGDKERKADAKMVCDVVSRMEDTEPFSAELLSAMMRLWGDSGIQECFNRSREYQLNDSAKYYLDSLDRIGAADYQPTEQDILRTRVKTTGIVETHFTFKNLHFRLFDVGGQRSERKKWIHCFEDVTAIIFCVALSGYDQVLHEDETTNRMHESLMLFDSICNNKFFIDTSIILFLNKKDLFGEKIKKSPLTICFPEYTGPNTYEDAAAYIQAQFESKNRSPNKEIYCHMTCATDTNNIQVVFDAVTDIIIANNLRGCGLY
RGS8-Gao: regulators of human RGS8-Galphao interaction; hit rate 0.34% among 220,000; P09471; response (percent of control binding), % at 10 µM; multiplexed bead flow cytometry, RGS8-Galphao binding; actives lie on both sides; in the data active means response below about 60% or above about 140%; inactive means in between;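 further: Galphao activated as the GDP aluminium fluoride complex binding bead-coupled RGS8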
RGS7-Gao reg: modulates binding of RGS7 to human Galphao; P09471; Multiplexed bead flow cytometry; actives lie on both sides; binding response (% of control), % at 10 µM; hit rate 0.35% among 220,000; in the data active means binding response below about 49% or above about 150%; inconclusive means no clear call, values can overlap the other calls; inactive means in between;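 further: fluorescent Galphao held in activated GDP-AlF4 state binding bead-coupled RGS7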
Avidin fluor: compound fluoresces at 488/530 nm on avidin beads | compound fluorescence 488/530 nm, flow cytometry; active compounds read high | fluorescence (KMESF) at 10 µM | hit rate 0.38% among 220,000 | AID 1775; in the data active means fluorescence above about 47
RGS4-Gao HTS: regulators of human RGS4-Galphao interaction | shares compounds with RGS16-Gao HTS | multiplexed bead flow cytometry, RGS–Galpha-o binding | RGS4–Galpha-o binding response, % at 10 µM | hit rate 99% among 1,600;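 further: fluorescently labeled Galpha-o bound to GDP with aluminium fluoride binding biotinylated RGS beads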
Avidin counter: interferes with biotinylated probe binding to avidin beads; inhibition, % at 10 µM; AID 1783; 1,700 tested, under 10 active; streptavidin beads, fluorescein-biotin binding, flow cytometry; shares compounds with RGS16-Gao HTS;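 active means inhibition above 50%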;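 further: median green fluorescence of gated singlet beads compared with DMSO control wells; 0% = DMSO wells and 100% = complete loss of bead fluorescence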
RGS8-Gao single: RGS8-Galphao interaction regulation, single point confirmation | binding response (% of control), % at 10 µM | bead-based flow cytometry RGS8-Galphao binding, fluorescence; actives lie on both sides | shares compounds with RGS16-Gao HTS | hit rate 3% among 1,700; in the data active means binding response below about 72% or above about 130%; inactive means in between;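 further: Galphao activated as GDP AlF4 complex before binding bead RGS8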
RGS7-Gao confirm: RGS7-Galphao interaction regulation, single point confirmation; shares compounds with RGS16-Gao HTS; bead-based flow cytometry RGS7-Galphao binding; actives lie on both sides; response (percent of control binding), % at 10 µM; hit rate 7.8% among 1,700; AID 1837; in the data active means response below about 75% or above about 130%; inactive means in between;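 further: fluorescent Galphao activated with GDP and aluminum fluoride binding bead-coupled RGS7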
RGS16-Gao single: confirmation of regulators of human RGS16-Galphao interaction; response (% of control binding), % at 10 µM; shares compounds with RGS16-Gao HTS; hit rate 4% among 1,700; AID 1838; bead-based flow cytometry, RGS16-Galphao binding; actives lie on both sides; in the data active means response below about 74% or above about 130%; inactive means in between;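 further: Galphao activated as the GDP aluminium fluoride complex binding bead-coupled RGS16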
RGS4-Gao single: RGS4-Galphao interaction regulation, single point confirmation. shares compounds with RGS16-Gao HTS. RGS4-Galphao binding, multiplexed bead flow cytometry; actives lie on both sides. binding response (% of control), % at 10 µM. hit rate 4% among 1,700. AID 1840; in the data active means binding response below about 74% or above about 130%; inactive means in between
RGS19-Gao single: confirmation of regulators of human RGS19-Galphao interaction; shares compounds with RGS16-Gao HTS; bead-based flow cytometry RGS19-Galphao binding; actives lie on both sides; response (percent of control binding), % at 10 µM; hit rate 5% among 1,700; AID 1841; in the data active means response below about 50% or above about 160%; inactive means in between;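 further: 100% = no compound control and 0% = blank background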
Target sequence (P09471 whole entry, looked up): as above
Target sequence (P49795 whole entry, looked up): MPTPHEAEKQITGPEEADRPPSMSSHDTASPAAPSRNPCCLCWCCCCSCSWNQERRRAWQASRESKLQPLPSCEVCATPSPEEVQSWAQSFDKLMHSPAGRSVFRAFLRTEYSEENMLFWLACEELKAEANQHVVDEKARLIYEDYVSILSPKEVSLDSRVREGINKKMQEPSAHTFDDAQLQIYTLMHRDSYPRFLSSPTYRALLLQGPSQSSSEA
Numbers without * were called inactive; ? = inconclusive; nt = no result given; [ ] = another dose, or the depositor's remark. In the library only some 1.2% were active in any assay of this set; here they are far more common. Unless noted, how the calls were made is not given here.

SMILES	GSH fluor	RGS16-Gao HTS	RGS4-Gao reg	RGS8-Gao	RGS7-Gao reg	Avidin fluor	RGS4-Gao HTS	Avidin counter	RGS8-Gao single	RGS7-Gao confirm	RGS16-Gao single	RGS4-Gao single	RGS19-Gao single
CCC(C)(C)NC(=O)CN(C(=O)c1snc(C(N)=O)c1N)c1ccc2c(c1)OCCO2	24	97	97	99	101	29	nt	nt	nt	nt	nt	nt	nt
CCNC(=O)c1cc2ccccc2o1	25	11*	10*	16*	15*	-1	nt	1	98	102	99	99	92
Cc1ccc(C(=O)Nc2nc(COc3ccccc3)cs2)s1	44	nt	nt	nt	nt	nt	nt	-1	104	100	101	104	107
CCN1CCN(C(=O)C2CCN(S(=O)(=O)c3cccc4cccnc34)CC2)CC1	20	192*[activator]	104	120	115	13	104*	-1	101	100	105	103	103
CCCn1nnc(NC(=O)c2cc3ccccc3o2)n1	26	102	100	100	101	13	nt	nt	nt	nt	nt	nt	nt
O=C(NCc1ccc2c(c1)OCO2)c1ccc(COc2cccc(Cl)c2)o1	46	102	100	101	101	11	nt	nt	nt	nt	nt	nt	nt
Cc1cc(NC(=O)c2ccco2)ccc1-n1cnnn1	11	104	101	96	105	13	nt	nt	nt	nt	nt	nt	nt
Cc1cc(N2CCN(c3ccccc3)CC2)nc(-c2ccccc2O)n1	13	-549	38*	90	84	7	nt	1	100	106	103	103	106
CC(C)CSc1ccc(S(=O)(=O)NCC(=O)O)cc1[N+](=O)[O-]	21	96	125	97	278*[activator]	169*	125*	0	97	98	97	97	97
COc1cc(C(=O)N/N=C/c2ccccn2)cc(OC)c1OC	11	12*	20*	13*	?	0	nt	-2	101	105	101	102	107
COc1ccc(OC)c(NS(=O)(=O)c2ccc(Cl)nc2)c1	6	87	100	96	101	0	nt	nt	nt	nt	nt	nt	nt
Cc1cc(NC(=O)CSc2nc3cc(C(=O)NCCCOC(C)C)ccc3c(=O)n2Cc2ccco2)no1	7	64	93	86	91	16	nt	nt	nt	nt	nt	nt	nt
COc1ccc(OC)c(NC(=O)CSc2nnc(CNC(=O)COc3ccc(Cl)cc3)o2)c1	15	117	105	104	159*[activator]	68*	105*	-2	104	104	106	104	100
Oc1ccccc1-c1nc(/C=C/c2ccccc2)nn1-c1ccccc1	9	197*[activator]	107	117	106	18	107*	0	102	108	104	107	90
COc1ccc(NC(=O)CCN2CCN(S(=O)(=O)c3ccc(OC)cc3)CC2)cc1	11	107	101	100	97	10	nt	nt	nt	nt	nt	nt	nt
C/C(=N\NC(=O)c1nn(C)c(C)c1Br)c1cccc(NC(=O)c2ccc(F)cc2)c1	6	253*[activator]	114	140	112	5	114*	1	101	104	101	102	93
O=C(Cc1ccc(Br)cc1)N(Cc1ccccc1)c1ccccn1	27	107	112	103	151*[activator]	59*	112*	2	98	94	99	98	145
CC(C)(C)OC(=O)N1CCC(c2cc(=O)n3[nH]cc(C(=O)Nc4ccc(F)c(Cl)c4)c3n2)CC1	nt	99	101	99	?	7	nt	nt	nt	nt	nt	nt	nt
O=C(COc1cccnc1[N+](=O)[O-])NCc1cccs1	26	106	109	106	112	11	nt	nt	nt	nt	nt	nt	nt
CC1CCN(S(=O)(=O)N2CCC(C(=O)NCc3cccnc3)CC2)CC1	nt	108	101	103	?	7	nt	nt	nt	nt	nt	nt	nt
CN(C)S(=O)(=O)c1cccc(-n2sc3ccccc3c2=O)c1	9	17*	93	55*	?	4	93*	nt	nt	nt	nt	nt	nt
COc1ccccc1NS(=O)(=O)c1cc(NC(=O)c2ccc3c(c2)OCCO3)ccc1C	4	25	98	79	91	7	nt	nt	nt	nt	nt	nt	nt
O=c1c2ccccc2nc(/C=C/c2ccc3c(c2)OCO3)n1CCCO	12	136	109	105	168*[activator]	107*	109*	1	103	102	105	102	105
CCCCOCCCNC(=O)C1CCCCC1	31	66	84	55*	51	4	84*	0	107	104	111	104	102
N#C/C(=C\c1c(N2CCCCC2)nc2ccccn2c1=O)S(=O)(=O)c1ccccc1	nt	116	111	106	?	7	nt	nt	nt	nt	nt	nt	nt
SMILES	GSH fluor	RGS16-Gao HTS	RGS4-Gao reg	RGS8-Gao	RGS7-Gao reg	Avidin fluor	RGS4-Gao HTS	Avidin counter	RGS8-Gao single	RGS7-Gao confirm	RGS16-Gao single	RGS4-Gao single	RGS19-Gao single
CCCC(=O)Nc1cccn(Cc2ccccc2Br)c1=O	39	nt	nt	nt	nt	nt	nt	0	100	102	100	99	114
O=C1COc2ccc(C(=O)COC(=O)CNC(=O)c3ccco3)cc2N1	12	107	105	106	101	24	nt	nt	nt	nt	nt	nt	nt
COC(=O)c1[nH]c2ccccc2c1NC(=O)CN1CCCCCC1	25	112	106	106	106	5	nt	nt	nt	nt	nt	nt	nt
Cc1ccc(N=Nc2ccc(O)c3ncccc23)cc1	3	10*	68	71	65	4	68*	-4	102	96	106	96	84
C=CCn1c(Cc2c[nH]c3ccccc23)n[nH]c1=S	33	103	100	102	100	10	nt	nt	nt	nt	nt	nt	nt
O=C1C2C3C=CC(C4CC34)C2C(=O)N1c1ccc2c(c1)OCO2 (centres undefined)	26	100	101	102	100	8	nt	nt	nt	nt	nt	nt	nt
Cc1c(NC(=O)COC(=O)c2ccc(S(=O)(=O)N3CCOCC3)cc2)c(=O)n(-c2ccccc2)n1C	19	103	97	99	97	9	nt	nt	nt	nt	nt	nt	nt
O=C(NCCCN1CCCC1)c1cccc(N2CCCC2=O)c1	25	1	18*	10*	7.6*	1	nt	-1	100	105	100	107	98
